Screens as filed in PubChem.
Only some compounds are listed: those with a hit (about 8.6% of all), similar ones and a draw of the others.
MARV entry inh: blocks Marburg virus binding or cell entry; Marburg virus pseudotype entry/binding inhibition, cell-based; Potency, µM (highest dose often 49.2 µM), for the others: at the top dose activity change, negative = inhibition, hits mostly inhibitors; 18,000 compounds, 6.5% hits
LASV entry inh: inhibitors of Lassa virus binding or entry into cells | Lassa virus pseudotyped entry inhibition, cell-based qHTS | Potency, µM (doses to about 49.2 µM), for the others: top-dose activity change, negative = inhibition, usual class: inhibitors | 18,000 compounds, 4.1% hits | AID 720533
The depositor's hits bear a star; ? = inconclusive; . = no result shown; ! = not active in a repeat; [ ] = dose if it differs, or a comment. The call rests on the fitted dose curve; tested in HEK293 cells. On the % scale 0 is the no-effect control and ±100 the full control effect; potency means the concentration at half of the fitted maximal effect.

SMILES | MARV entry inh | LASV entry inh
CCN(CC)c1ccc(N=Nc2ccc(S(=O)(=O)N(C)C)cc2)c(S(=O)(=O)NCC[n+]2ccccc2)c1 | -6% | -6%
CN(C)CCC=C1c2ccccc2CCc2ccccc21 | 10µM* | ?
Cc1ccc(CN2CCC=CS2(=O)=O)cc1 | 9% | 18%
CCCCn1c(C)cc2c(c1=O)[C@H]1O[C@](c3ccsc3)(Cc3ccccc31)O2 | ? | 11%[8.59 µM]
Clc1ccc(C(c2ccc(Cl)cc2)C(Cl)(Cl)Cl)cc1 | -10% | -2%
CC(=O)[C@]1(O)Cc2c(O)c3c(c(O)c2[C@@H](O[C@H]2C[C@H](N)[C@H](O)[C@H](C)O2)C1)C(=O)c1c(O)cccc1C3=O | 0.056µM* | .
COC1=C[C@H](C(=O)NC2CCN(Cc3ccccc3)CC2)[C@H](C)[C@@H](c2ccccc2)CC1=O | 9%[8.59 µM] | 18%[8.59 µM]
CCCCCCCCC#CCC#CCC#CCCCC(=O)O | 2% | 7%
C[C@H](N)[C@H](O)c1ccc(O)c(O)c1 | 5µM* | ?
NC12CC3CC(CC(C3)C1)C2 | 32µM*! | 1%
CCn1c(-c2cccnc2)nc2cc(NC(=O)COC)cc(C(=O)N3CCc4ccccc4C3)c21 | -1% | 11%
Cc1ccccc1CNc1ncnc2c1ncn2[C@@H]1O[C@H](CO)[C@@H](O)[C@H]1O | 25% | -4%
CCN(CC)C(C)CN1c2ccccc2Sc2ccccc21 (centres undefined) | 1.6µM* | 14µM*
C[C@@H](Cc1ccc(OCC(=O)O)cc1)NC[C@H](O)c1cccc(Cl)c1 | 11% | -12%
CC(C)C[C@H](NC(=O)[C@H]1O[C@@H]1C(=O)O)C(=O)NCCCCN=C(N)N | ? | -3%
CN(C)C(=O)C(CCN1CCC(O)(c2ccc(Cl)cc2)CC1)(c1ccccc1)c1ccccc1 | 6.3µM* | 25µM*!
CC(=O)N[C@@H](CSC(=O)[C@]1([C@@H](O)C(C)C)NC(=O)[C@H](C)[C@@H]1O)C(=O)O | ? | 3.5µM*
Cc1ccc(-c2ccc(CN3C(CC(C)C)C(=O)N(Cc4cn(CCC5OCCCO5)nn4)CCS3(=O)=O)cc2)cc1 (centres undefined) | ? | -28%
CN[C@H](CC(C)C)C(=O)N[C@H]1C(=O)N[C@@H](CC(N)=O)C(=O)N[C@H]2C(=O)N[C@H]3C(=O)N[C@H](C(=O)N[C@@H](C(=O)O)c4cc(O)cc(O)c4-c4cc3ccc4O)[C@H](O)c3ccc(c(Cl)c3)Oc3cc2cc(c3O[C@@H]2O[C@H](CO)[C@@H](O)[C@H](O)[C@H]2O[C@H]2C[C@](C)(N)C(O)[C@H](C)O2)Oc2ccc(cc2Cl)[C@H]1O (some centres undefined) | 16% | -17%
CN1C(C)(C)CCCC1(C)C | 9% | 24%
COCCNc1nc(-c2ccccc2C)nc2ccccc12 | -1% | -2%
CCN1C(=NCCc2cccs2)N[C@@H](CCc2ccccc2)[C@H](C(=O)NCCc2cccs2)[C@H]1C | 38%[8.59 µM] | -24%[8.59 µM]
CSc1ccccc1C(=O)NCC1Cc2cc(F)cc(-c3cnccn3)c2O1 (centres undefined) | -5% | -10%
CC(=O)N[C@H]1C(O[C@@H]2O[C@H](C[C@@H](O)[C@H]3O[C@@H](N4CCC(=O)NC4=O)[C@H](O)[C@@H]3O)[C@H](O)[C@H](O)[C@H]2NC(=O)/C=C/CCCCCCCCCCC(C)C)OC(CO)[C@@H](O)[C@@H]1O (some centres undefined) | 4.5µM* | ?
O=S1(=O)c2cccc(Cl)c2OC[C@H](c2ccccc2)N1Cc1ccc(F)cc1 | ? | -15%
SMILES | MARV entry inh | LASV entry inh
CC(C)(CNC(=O)c1cnn(-c2nccc(-c3cccs3)n2)c1C1CC1)N1CCOCC1 | 10% | 15%
CC1CN(CCC(=O)NC(c2cccnc2)C(F)(F)F)Cc2cc(Cl)ccc2O1 (centres undefined) | ? | -17%
COc1ccc(C(=O)CC(=O)c2c(O)cc(OC)cc2OC)cc1 | 18%[8.59 µM] | -12%[8.59 µM]
CNCCCC1c2ccccc2C=Cc2ccccc21 | 7.1µM* | ?
CNC(=O)c1ncccc1Nc1nc(Nc2cc3c(cc2OC)CCCN3C(=O)CN(C)C)nc2[nH]ccc12 | 2.5µM* | ?
O=C(Nc1cc(C(=O)Nc2ccc(S(=O)(=O)O)cc2S(=O)(=O)O)cc(C(=O)Nc2ccc(S(=O)(=O)O)cc2S(=O)(=O)O)c1)Nc1cc(C(=O)Nc2ccc(S(=O)(=O)O)cc2S(=O)(=O)O)cc(C(=O)Nc2ccc(S(=O)(=O)O)cc2S(=O)(=O)O)c1 | -23% | -5%
COCCN1C(=O)CC[C@@]23C1=NC(C(=O)OC)=C(C(=O)OC)[C@@H]2N(C)c1ccccc13 | ? | -18%[8.59 µM]
COC(=O)[C@H]1[C@@H](c2ccccc2)NC(=O)N(CCc2cc(OC)c(OC)c(OC)c2)[C@@H]1C | -24%[8.59 µM] | 3%[8.59 µM]
CCC(C)(C)C(=O)OC1CC(C)C=C2C=CC(C)C(CCC3CC(O)CC(=O)O3)C21 (centres undefined) | 1% | 3%
